VDR inhibitor – blocks the human vitamin D receptor; P11473; VDR-SRC2-3 peptide fluorescence polarization, 2 h; Potency, µM, inactives show max response, negative = inhibition, hits mostly inhibitors; hit rate 0.93% among 400,000; AID 504847
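Fluorescence polarization assay measuring small-molecule disruption of VDR binding to the coregulator peptide SRC2-3. Compounds were pin-transferred (23 nl) into the reagent mix and incubated 2 h at room temperature before reading.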
TDP1 cell noCPT – qHTS for Inhibitors of human tyrosyl-DNA phosphodiesterase 1 (TDP1): qHTS in cells in absence of CPT. DT40 Tdp1-/- hTDP1 cells, no CPT, ATP luminescence, 48 h. Potency, µM (highest dose often 46.2 µM), inactives show at the top dose activity change, negative = growth inhibition, most hits filed as inhibitors. hit rate 15% among 420,000. AID 686978, 2013; note: nearly all actives have a fitted effect of over 55% in size
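Luminescent ATP content (CellTiter-Glo) served as the growth readout. Knockout chicken DT40 cells expressing human TDP1 were exposed to compounds without camptothecin for a minimum 48 hr at 37 °C.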
DT40 TDP1 CPT – growth inhibition of DT40 Tdp1-/-;hTDP1 cells with camptothecin (screen for TDP1 inhibitors); chicken DT40 Tdp1-/-;hTDP1 cells + 20 nM CPT, ATP luminescence, 48 h; hit rate 12% among 420,000; Potency, µM (series often up to 46.2 µM), without a hit: at the highest dose activity change, negative = growth inhibition, usual class: inhibitors; note: nearly all actives have a fitted effect of over 55% in size
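Cell growth measured by CellTiter-Glo luminescence after a minimum 48 h, 37 C compound exposure with 20 nM CPT in Tdp1-knockout DT40 cells stably expressing hTDP1, seeded 400/well; qHTS titration format.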
TDP1 block – TDP1 (human) enzyme inhibition. hit rate 0.28% among 350,000. recombinant TDP1, AlphaScreen DNA substrate cleavage. Q9NUW8. AID 485290. Potency, µM (highest dose often 130 µM), without a hit: top-dose activity change, negative = inhibition, actives largely listed as inhibitors; note: nearly all actives have a fitted effect of over 40% in size
Target sequence (Q9NUW8 whole entry, looked up): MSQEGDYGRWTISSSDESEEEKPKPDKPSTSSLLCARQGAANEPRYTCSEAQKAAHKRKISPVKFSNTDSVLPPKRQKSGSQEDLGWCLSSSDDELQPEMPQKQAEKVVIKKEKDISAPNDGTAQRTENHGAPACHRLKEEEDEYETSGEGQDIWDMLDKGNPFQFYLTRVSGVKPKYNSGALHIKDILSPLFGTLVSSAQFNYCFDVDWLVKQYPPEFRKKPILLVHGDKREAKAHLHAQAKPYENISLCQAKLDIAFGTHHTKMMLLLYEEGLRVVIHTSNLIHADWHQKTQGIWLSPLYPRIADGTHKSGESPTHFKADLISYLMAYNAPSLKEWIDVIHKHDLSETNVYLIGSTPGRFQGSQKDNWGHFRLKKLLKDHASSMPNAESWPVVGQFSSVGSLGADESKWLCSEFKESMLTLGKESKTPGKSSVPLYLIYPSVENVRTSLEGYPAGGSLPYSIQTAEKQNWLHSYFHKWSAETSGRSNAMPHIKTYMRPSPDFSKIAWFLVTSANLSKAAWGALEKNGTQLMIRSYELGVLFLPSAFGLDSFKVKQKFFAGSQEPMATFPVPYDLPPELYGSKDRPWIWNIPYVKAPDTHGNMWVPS
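E. coli-derived human Tdp1, 1 nM final. Cpd preinc 15 min RT; substrate 15 nM final, 5 min RT; AS bead mix 10 ug/ml final, 10 min RT. Signal loss = tyrosine-FITC cleavage. No-enzyme wells = max signal.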
GCN5L2 inh – inhibitors of human GCN5L2 histone acetyltransferase | Q92830 | GCN5L2 HAT assay, ThioGlo1 CoA-SH fluorescence | Potency, µM (series often up to 58.9 µM), inactives show top-dose activity change, negative = inhibition, most hits filed as inhibitors | hit rate 0.21% among 390,000 | AID 504327
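Fluorescence readout, Ex340nm/Em540nm: ThioGlo1 (50uM final) reacts with free CoA thiol released as 20nM GCN5L2 acetylates H3(1-25) peptide (75uM) using acetyl-CoA (70uM). Compound and enzyme sat 15 min beforehand; 20 min room-temperature reaction.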
PLK1 PBD block – inhibitors of human PLK1 polo-box domain binding; P53350; Plk1 PBD binding of FITC phosphopeptide, fluorescence polarization; Potency, µM, for inactives: max response, negative = inhibition, usual class: inhibitors; hit rate 2.8% among 360,000; note: series mostly up to about 57 µM; nearly all actives have a fitted effect of over 65% in size
* marks the source's active call; other numbers are inactive results; ? = inconclusive; / = not tested or not shown; [ ] = dose if it differs, or a comment. Rows were chosen to be rich in hits. Some 18% of all compounds tested hit in one or more screens of this group. Calls come from the whole dose curve; as a rule, active = well fitted curve in the direction sought with a large enough effect; inconclusive = small, poorly fitted or top-dose-only effect, or another doubt; inactive = no such curve, though single readings can be large; an effect the other way counts as inactive or inconclusive. % is set by controls: 0 for no effect and ±100 for the full control effect; potency is the fitted concentration of half-maximal effect.

SMILES	VDR inhibitor	TDP1 cell noCPT	DT40 TDP1 CPT	TDP1 block	GCN5L2 inh	PLK1 PBD block
CCOC(=O)COc1cccc2c(=O)n(CC(=O)NCc3ccc4c(c3)OCO4)ccc12	-17%	1.8µM*	1.8µM*	3%	0%	-4%
CC(C)(C)CCN1CCC(CN2CCNC2=S)CC1	/	-5%	-12%	/	/	-12%
CCCCNC(=O)c1ccc2nc(CC)c(N(CC)CCOC)n2c1	/	21µM*	26µM*	/	/	-11%
O=c1cccc2n1Cc1cc3ccccc3nc1-2	-2%	?	?	5%	?	-9%
CCCCn1c(-c2ccc(OC(F)F)cc2)nc2c1c(=O)[nH]c(=O)n2CC(C)C	-1%	23µM*	21µM*	-5%	0%	1%
O=S(=O)(CC(CN1CCCCC1)N1CCCCC1)c1ccccc1 (stereo unspecified)	1%	4.6µM*	7.3µM*	2%	7%	-16%
Cc1ccc(CNC(=O)CCN2C(=O)C(C)Oc3ccc(C)cc32)cc1 (stereo unspecified)	-7%	?	?	-5%	-17%	/
CCOC(=O)c1ccccc1NC(=O)CSc1nc2[nH]ncc2c(=O)[nH]1	8%	-2%	-27%	/	2%	-2%
Cn1cc(C(=O)N/N=C/C2=C(N3CCOCC3)C(=C/c3ccc([N+](=O)[O-])cc3)/CC2)ccc1=O	11%	-27%	?	/	/	-1%
Cc1ccc(CNC(=O)CCS(=O)(=O)c2ccc3c(c2)CC(C)N3C(=O)C2CC2)cc1 (stereo unspecified)	-17%	5.8µM*	7.3µM*	6%	-3%	-4%
CCc1c(C)nc2cc(-c3ccc(Cl)cc3)[nH]n2c1=O	-3%	2.3µM*	3.7µM*	/	?	-7%
Cc1ccc2cc(CN(CCN(C)C)C(=S)Nc3ccccc3)c(=O)[nH]c2c1C	-11%	21µM*	?	4%	-5%	-13%
CC1=C(C(=O)OC2CCCCC2)C(c2ccc(F)cc2)NC(=O)N1 (stereo unspecified)	0%	?	10%	/	3%	-7%
O=C(NCc1ccco1)C1CC(c2c(Cl)cccc2Cl)=NO1 (stereo unspecified)	-28%	16µM*	?	4%	-16%	-8%
COc1ccccc1-c1cc(C(F)(F)F)nc(S(C)(=O)=O)n1	?	5.8µM*	3.7µM*	2%	-12%	?
Cc1ccccc1NC(=O)CN1CCN(C(=O)c2ccco2)CC1	-5%	18%	3%	5%	0%	1%
O=C(Nc1cccc(Cl)c1)Nc1nccs1	36%	16µM*	?	3%	-5%	2%
COc1ccc(Cc2nc(-c3ccc(NC(=O)c4cccnc4)cc3)no2)cc1	-5%	6.5µM*	5.8µM*	1%	2%	-9%
CN(C)c1ccc(/C=C2/CCc3ccccc32)cc1	/	10µM*	14µM*	/	/	/
Cc1ccc(NS(=O)(=O)c2ccc(C)c(C(=O)NCC(c3ccccc3)N(C)C)c2)cc1 (stereo unspecified)	-10%	?	?	4%	3%	-1%
CCN(CC1CCCN(CCc2cccc(F)c2)C1)C(=O)c1ccc(CSC)o1 (stereo unspecified)	-19%	23µM*	?	5%[56.1 µM]	-16%	-4%
NC(=O)C1(N2CCCCC2)CCN(C(=O)c2cc(COc3c(F)cccc3F)on2)CC1	/	?	?	/	/	-1%
Clc1ccc2nc(C3CCN(Cc4nnnn4C4CCCCC4)CC3)[nH]c2c1	2%	?	?	-1%	-2%	-8%
Cc1ccc(NC(=O)c2ccc([N+](=O)[O-])o2)cc1C	4%	10µM*	26µM*	7%	-9%	-13%
Cc1cc2ncn(-c3ncnc4scc(-c5ccccc5)c34)c2cc1C	-14%	18µM*	?	0%	-17%	29%
SMILES	VDR inhibitor	TDP1 cell noCPT	DT40 TDP1 CPT	TDP1 block	GCN5L2 inh	PLK1 PBD block
O=C1CCC(C(=O)N2CCSCC2)CN1Cc1cccc(C(F)(F)F)c1 (stereo unspecified)	-14%	1%	-6%	3%	-7%	-8%
COc1cccc(CNC(=O)Cn2nc(N3CCN(c4ccccc4OC)CC3)ccc2=O)c1	11%	21µM*	18µM*	5%	-11%	/
O=C(Nc1ccc(N2C(=O)C3C4C=CC(C4)C3C2=O)cc1Cl)c1cccs1 (stereo unspecified)	-8%	-8%	4%	-1%	3%	4%
COc1ccc2cc3c(N)nn(C(=O)c4ccc(F)cc4)c3nc2c1	8%	10µM*	?	/	-6%	-15%
Cc1ccc(N2C(S)=C(C#N)C(=O)NC2c2ccco2)cc1 (stereo unspecified)	40µM*	?	23µM*	-5%	-9%	-28%
CN1CCN(C(=O)c2ccc(Oc3ccc([N+](=O)[O-])cc3)cc2)CC1	-2%	?	-13%	5%	-3%	-12%
Cc1ccc2cccc(NC(=O)c3ccc(C#N)cc3F)c2n1	-2%	-12%	-18%	3%	-8%	/
COc1ccc(C(=O)Nc2ccc(NC(=O)c3cccs3)cc2)cc1Cl	?	18µM*	15µM*	0%	-1%	3.8µM*
CC1Cc2cc(S(=O)(=O)CCC(=O)NCc3ccccc3Cl)ccc2N1C(=O)C1CC1 (stereo unspecified)	2%	7.3µM*	7.3µM*	0%	8%	/
CCn1c(=O)c2[nH]c(SC)nc2n(CC)c1=O	/	-8%	3%	/	/	-6%
CCOC(=O)c1c(S(=O)(=O)N2CCC(C(=O)NCc3ccc(F)cc3)CC2)c(C)n(C)c1C	11%	-12%	-20%	3%	-6%	/
Cc1cnc2c3c(cc(Cl)c2c1)-c1ccccc1S(=O)(=O)N3	?	/	/	0%	/	/
O=C(C1CCN(CCCc2ccccc2)CC1)N(CCc1ccccc1)Cc1ccccc1	0%	15µM*	?	-3%	2%	1%
CCCCCCCCCC[Si](C)(C)CCC(=O)NC(Cc1ccc(C)cc1)c1ccccc1 (stereo unspecified)	12%	/	/	6%[56.1 µM]	-4%	/
CN1OC[C@@H]2CN(Cc3ccccc3)[C@H](c3cccc(N4CCOCC4)c3)C[C@@H]21	-4%	6%	-8%	/	/	-7%
COc1ccc2c(c1)c(=O)oc1c(C)c(OCc3ccc(C(=O)O)cc3)ccc12	-6%	?	-14%	/	-11%	30µM*
C(=Nc1ccc(/C=C/c2ccnc3ccccc23)cc1)c1cccs1	/	13µM*	?	/	/	/
